DUSP3 inh – VHR1 phosphatase inhibitors, primary screen, biochemical, absorbance, uHTS | Dual specificity protein phosphatase 3 (Homo sapiens), P51452 | recombinant VHR phosphatase, pNPP absorbance | inhibition, % at 13.3 µM | 290,000 tested, 0.52% active; in the data active means inhibition above about 50%
Target sequence (P51452 whole entry, looked up): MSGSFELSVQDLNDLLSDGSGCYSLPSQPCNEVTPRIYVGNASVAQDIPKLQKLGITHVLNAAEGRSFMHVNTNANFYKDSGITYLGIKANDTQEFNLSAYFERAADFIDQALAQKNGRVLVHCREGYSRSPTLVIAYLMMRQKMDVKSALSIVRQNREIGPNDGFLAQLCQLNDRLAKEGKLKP
CCHF vOTU inh – CCHFV vOTU protease inhibitors, primary screen, biochemical, Pep-AMC substrate, fluorescence; Crimean-Congo hemorrhagic fever virus L polyprotein viral ovarian tumor (vOTU) protease …; inhibition, % at 11.5 µM; 370,000 tested, 0.55% active; AID 651958, 2012; in the data active means inhibition above about 30%
SARS 3CLpro inh-1 – SARS-CoV 3CLpro protease inhibitors, primary screen, biochemical, quenched FRET; Replicase polyprotein 1ab (Severe acute respiratory syndrome coronavirus), P0C6X7; recombinant SARS-CoV 3CLpro, quenched FRET peptide cleavage; inhibition, % at 6 µM; 290,000 tested, 0.14% active; AID 1706, 2009; in the data active means inhibition above about 12%
MazEF act – activators of E. coli MazEF toxin-antitoxin RNase, primary screen, biochemical, fluorescence, uHTS | activation, % at 20 µM | 350,000 tested, 0.32% active | Endoribonuclease toxin MazF (Escherichia coli (strain K12)), P0AE70 | FAM/BHQ RNA-DNA oligo cleavage fluorescence, 5 h; in the data active means activation above about 50%
Target sequence (P0AE70 whole entry, looked up): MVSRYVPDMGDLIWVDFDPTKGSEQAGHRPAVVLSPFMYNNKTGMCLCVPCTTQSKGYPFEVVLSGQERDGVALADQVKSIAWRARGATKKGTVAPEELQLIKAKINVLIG
BJeLR viability – MLPCN primary cell-based screen for lethality selective to Ras in HRASV12 cells; BJeLR (HRASV12) viability, CellTiter-Glo ATP luminescence, 48 h; inhibition, % (test concentration not listed); 300,000 tested, 0.17% active; AID 1554, 2009; in the data active means inhibition above about 50%
SARS 3CLpro inh-2 – confirmation of SARS coronavirus 3C-like protease inhibitors, retest, confirmation, biochemical. QFRET protease activity assay, 3CLpro. 380 tested, 36% active. inhibition, % at 6 µM. shares compounds with SARS 3CLpro inh-1. AID 1879, 2009; in the data active means inhibition above about 13%
Of the large screens only hits and unclear results are named; the others gave an inactive call (follow-up assays come after a bar, where shown). Hits are enriched below; roughly 1.4% of the tested compounds scored in any of these assays.

CC(C)(C)NC(=O)CN(C(=O)CCC(=O)Nc1nccs1)c1ccc(F)cc1	none
O=C(CSc1nnc(-c2ccco2)n1-c1ccc(Cl)cc1)Nc1cccc2ccccc12	none (no result: DUSP3 inh, SARS 3CLpro inh-1, MazEF act, BJeLR viability)
Cc1ccc(C2=NN(C(=O)CCl)C(c3ccco3)C2)o1 (stereo not drawn)	SARS 3CLpro inh-1 47.4, BJeLR viability 86.6 | SARS 3CLpro inh-2 60.8
COc1ccc(/C=C2\SC(=S)N(CCCCCC(=O)Nc3cc(C)on3)C2=O)cc1OC	none
COc1ccc(N(Cc2cc3ccccc3[nH]c2=O)S(=O)(=O)c2ccc(OC)cc2)cc1	SARS 3CLpro inh-1 15.8 | SARS 3CLpro inh-2 inactive
C/C(Cn1nnc([N+](=O)[O-])n1)=N\NC(=O)c1ccc(Cl)c(Cl)c1	SARS 3CLpro inh-1 13.7 | SARS 3CLpro inh-2 inactive
NNC(=O)CN1C(c2ccccc2)=Nc2ccc(Br)cc2C1c1ccccc1 (stereo not drawn)	SARS 3CLpro inh-1 12.9 | SARS 3CLpro inh-2 inactive
COCCNC(=O)C(c1cccc(OC)c1)N(Cc1cccs1)C(=O)Cn1nnc2ccccc21 (stereo not drawn)	SARS 3CLpro inh-1 31.6 | SARS 3CLpro inh-2 34.6
C#CCNC(=O)C[C@H]1C[C@@]2(C(=O)OCC)CCCC3=C2N(CCC3)C1=O	none (no result: DUSP3 inh, SARS 3CLpro inh-1, MazEF act, BJeLR viability)
CC1=Nc2ccc(Br)cc2C(c2ccccc2)N1CC(=O)NN (stereo not drawn)	SARS 3CLpro inh-1 13.2 | SARS 3CLpro inh-2 inactive
CCc1nnc(NS(=O)(=O)c2ccc(NC(=O)/C=C/c3ccc(F)cc3)cc2)s1	SARS 3CLpro inh-1 12.9 | SARS 3CLpro inh-2 inactive
CCOC(=O)CC[C@H]1CC[C@]2(CCCN(C3CCCCC3)C2)O1	none (no result: DUSP3 inh, SARS 3CLpro inh-1, MazEF act, BJeLR viability)
C/C(=N/NS(=O)(=O)c1cccc([N+](=O)[O-])c1)c1c[nH]c2ccccc12	MazEF act 56
O=C(Nc1ccc(-c2nc3ccccc3o2)cc1)c1cc(-n2cnnc2)ccc1Cl	none
CCc1ccc(S(=O)(=O)/N=C2\C=C(Nc3ccc(C(=O)O)cc3)C(=O)c3ccccc32)cc1	CCHF vOTU inh 111.8, SARS 3CLpro inh-1 16.8 | SARS 3CLpro inh-2 inactive
O=C(O)c1ccc(N2N=C(c3ccccc3)CC2c2ccccc2)cc1 (stereo not drawn)	SARS 3CLpro inh-1 13.2 | SARS 3CLpro inh-2 inactive
COc1ccccc1CN1C(=O)c2cccc3cccc(c23)C1=O	none
Cc1nn(-c2ccccc2)c(N)c1C(c1ccccc1)c1c(C)nn(-c2ccccc2)c1N	SARS 3CLpro inh-1 13.9 | SARS 3CLpro inh-2 inactive
COc1ccc(CN2CCC(CNC(=O)NC3CCC(C)CC3)CC2)cc1 (stereo not drawn)	none (no result: DUSP3 inh, SARS 3CLpro inh-1, MazEF act, BJeLR viability)
CNc1nc(-c2ccccn2)nnc1-c1ccccc1	none
CCCNC(=O)Nc1ccc2c(c1)C(=O)N(C)[C@H]1CC[C@@H](CC(=O)OC)O[C@H]1CO2	none (no result: DUSP3 inh, SARS 3CLpro inh-1, MazEF act, BJeLR viability)
CCCCN1CCN(C(=O)C2CCN(S(=O)(=O)c3ccc4[nH]c(=O)oc4c3)CC2)CC1	none (no result: DUSP3 inh, SARS 3CLpro inh-1, MazEF act, BJeLR viability)
COc1ccc2nc(NC(=O)c3cc(C)oc3C)sc2c1	none
N#C/C(=C(/O)c1ccc([N+](=O)[O-])o1)c1nc2ccccc2[nH]1	MazEF act 141.5
CC(C)CS(=O)(=O)C1=NSC2=NC(=O)/C(=C\c3ccc(OC(=O)c4ccco4)cc3)C(=N)N21	SARS 3CLpro inh-1 13.2 | SARS 3CLpro inh-2 inactive
COc1cc(OC)c(C2=Nc3ccc(Br)cc3C(c3ccccc3)N2CC(=O)NN)cc1OC (stereo not drawn)	SARS 3CLpro inh-1 12.4 | SARS 3CLpro inh-2 inactive
O=C(Nn1cnc2ccccc2c1=O)c1ccc(Br)cc1	SARS 3CLpro inh-1 13.9 | SARS 3CLpro inh-2 inactive
CC(=O)c1c(C)oc2c1C(=O)c1ccccc1C2=O	none
O=C(O)c1cc(NN=C2c3ccccc3-c3ccccc32)ccc1Cl	SARS 3CLpro inh-1 13.7 | SARS 3CLpro inh-2 inactive
CCOc1ccc2c(c1)C(=O)C(=O)N2CC1COc2ccccc2O1 (stereo not drawn)	SARS 3CLpro inh-1 57.6 | SARS 3CLpro inh-2 60.0
Cc1cccc(NS(=O)(=O)c2nnc(NC(=O)c3cccc(C)c3)s2)c1	SARS 3CLpro inh-1 12.4 | SARS 3CLpro inh-2 inactive
Oc1ccccc1-c1ccn[nH]1	none (no result: DUSP3 inh, SARS 3CLpro inh-1, BJeLR viability)
CCN1CCN(c2cc(N3CCN(C(=O)c4ccco4)CC3)c3c4c(onc24)-c2ccccc2C3=O)CC1	none (no result: CCHF vOTU inh)
CN1C/C(=C/c2ccsc2)C(=O)/C(=C/c2ccsc2)C1	none
CCCCNS(=O)(=O)CC1NCc2cc(OC)ccc21 (stereo not drawn)	none (no result: DUSP3 inh, SARS 3CLpro inh-1, MazEF act, BJeLR viability)
CC(C)c1nc2sc3c(=O)[nH]cnc3c2c2c1CCCC2	MazEF act 67.8
N#CC1=C(N)C(C#N)(C#N)[C@H](c2ccncc2)[C@H]2CN(C(=O)OCc3ccccc3)CC=C12	DUSP3 inh 53.8
Cc1cc([N+](=O)[O-])ccc1-c1ccc(/C=N/NC(=O)c2ccc(Br)o2)o1	none
COc1ccccc1N1CCN(C(=O)/C=C/c2cccs2)CC1	none
CC(N)=Nc1ccc([N+](=O)[O-])cc1	none
O=S1(=O)c2ccc(N3CC[C@@H](O)C3)cc2O[C@H]2CCN1C2	none (no result: DUSP3 inh, SARS 3CLpro inh-1, MazEF act, BJeLR viability)
Oc1[nH]c2ccccc2c1N=Nc1ccccc1Cl	none (no result: DUSP3 inh, SARS 3CLpro inh-1, BJeLR viability)
NNC(=O)CN1C(CN2CCOCC2)=Nc2ccc(Br)cc2C1c1ccccc1 (stereo not drawn)	SARS 3CLpro inh-1 20.8 | SARS 3CLpro inh-2 inactive
COc1ccc2c(c1)C(=O)C(=O)N2CC1COc2ccccc2O1 (stereo not drawn)	SARS 3CLpro inh-1 34.9 | SARS 3CLpro inh-2 39.5
O=C(Oc1cccnc1)c1ccc(Cl)cc1	SARS 3CLpro inh-1 24.1 | SARS 3CLpro inh-2 33.6
O=C(N[C@@H](Cc1ccc(Br)cc1)C(=O)O)OCC1c2ccccc2-c2ccccc21	SARS 3CLpro inh-1 12.4 | SARS 3CLpro inh-2 inactive
CNc1ccc(Br)cc(C(=O)/C=C/c2ccc3c(c2)OCO3)c1=O	SARS 3CLpro inh-1 13.2 | SARS 3CLpro inh-2 inactive
Cc1ccc2[nH]c(=O)c(CN(CCc3ccccc3)Cc3nnnn3CC3CCCO3)cc2c1 (stereo not drawn)	SARS 3CLpro inh-1 57.1 | SARS 3CLpro inh-2 inactive
Cc1ccc(NC(=O)CN(C)C(=O)c2cccnc2Nc2cccc(C(F)(F)F)c2)cc1	SARS 3CLpro inh-1 12.6 | SARS 3CLpro inh-2 inactive
C=CCN1C(=O)[C@@H](CC(=O)NCc2ccc(OC)c(OC)c2)[C@]2(C(=O)OC)CCCCC=C12	none (no result: DUSP3 inh, SARS 3CLpro inh-1, MazEF act, BJeLR viability)

Screens as filed in PubChem.
